This note sets out measurements from PubChem BioAssay (NCI).

Holding throughout (assay): NCI-60 one-dose screen, 48 h (100 = growth as untreated, 0 = no growth, -100 = all killed)
Holding throughout (conditions): 10 µM unless noted

The test system of assay [1] is NCI-H23 lung.
Assay [2] deals with NCI-H226 lung.
Assay [3] relates to NCI-H322M lung.
Assay [4] has as its system NCI-H460 lung.
Assay [5] has as its system NCI-H522 lung.
In assay [6] the test system is A549/ATCC NSCLC.
The test system of assay [7] is 786-0 renal.
The subject of assay [8] is DU-145 prostate.
The subject of assay [9] is MALME-3M melanoma.
For assay [10], the system named is MDA-MB-231 breast.
Assay [11] deals with RXF 393 renal.
Assay [12] deals with SF-268 CNS.
Assay [13] concerns SF-295 CNS.
The subject of assay [14] is SF-539 CNS.
Assay [15] deals with UACC-257 melanoma.
Assay [16] concerns M14 melanoma.
Assay [17] relates to HCT-15 colon.
Assay [18] deals with K-562 leukemia.
Assay [19] concerns COLO 205 colon.
In assay [20] the test system is HOP-62 NSCLC.

About 83,000 compounds went through this panel and 20% of them were active in at least one assay; those are over-represented in the sample as a whole.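 Assay: single dose, 48 h. Readout: percent growth (0 = no net growth; negative = cell death). Active: <10.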 A number with no mark means an inactive call. The source made the active and inactive calls.

Take `COc1cc(C2NC(c3ccc(Cl)cc3)C(C)/C(=N/NC(N)=S)C2C)cc(OC)c1OC` (stereo not given): the growth in [1] is 92.6%; in assay [2], 85.9%; in assay [3] it was 97.7%; in assay [4], 100%; in assay [5], 65.6%; in [6], 94.9%. In addition, the growth in [7] was 91.1%; in assay [8], 117%; in assay [9], 73%; in assay [10], 101%; in assay [11] it was 85.9%; in assay [12] it was 101%. The growth is 117% in [13]; 88.8% in assay [14]; 103% in assay [15]; 92.7% in assay [16]; 81.9% in assay [17].
As for `COc1ccc(-c2cn(-c3ccccc3)c(-c3ccccc3)n2)cc1OC`, the growth in [1] was 75.7%; in assay [2] it was 62.4%; in [3], 88.4%; in assay [4] it was 70.5%; in assay [5], 75.4%; in assay [6] it was 85.8%. Moreover, the growth is 83.7% in [7]; -22.9% (active) in [8]; 14.8% in assay [18]; 111% in assay [9]; 73.8% in [10]; 102% in assay [11]. For the same compound, the growth in assay [12] was 47.9%; in assay [13] it was 94.7%; in assay [14], 79.6%; in assay [15], 105%; in assay [16], 87%; in [17], 17.1%.
Turning to `O=C(CSc1nnc(Nc2ccccc2)s1)NCCc1ccc(F)cc1`, the growth in assay [1] is 131%; in [2], 85.1%; in assay [3], 115%; in assay [4], 105%; in assay [5] it was 91.5%; in [6], 124%. In addition, the growth is 95.6% in [7]; 115% in assay [19]; 105% in assay [8]; 107% in assay [18]; 97.4% in assay [9]; 91.5% in assay [10]. Also, the growth in [11] was 113%; in [12], 109%; in [13] it was 102%; in [14] it was 96.4%; in [16] it was 103%; in [17], 120%.
Take `NC(=O)NN=C(C1CC1)C1CC1`: the growth is 93.8% in assay [1]; 109% in assay [2]; 110% in [3]; 104% in [20]; 106% in assay [4]; 103% in [6]. The growth in assay [7] is 107%; in [19], 105%; in [8], 116%; in assay [18], 94.8%; in assay [9], 143%; in assay [10], 118%. Besides, the growth in assay [11] was 138%; in [12], 102%; in assay [13], 106%; in [14] it was 90.2%; in [15], 101%; in [16] it was 106%. For the same compound, the growth in assay [17] was 98%.
On to `COc1cccc(-c2nnc(N)o2)c1`, for which the growth in [1] was 101%; in assay [2] it was 103%; in assay [3], 99.5%; in assay [4], 107%; in assay [5], 96.8%; in assay [6], 102%. For the same compound, the growth is 100% in assay [7]; 117% in [19]; 107% in [8]; 98.1% in assay [18]; 106% in assay [9]; 124% in assay [10]. The growth in [11] was 94.6%; in [12], 111%; in [13] it was 113%; in assay [14], 111%; in assay [15] it was 92.7%; in [16] it was 91.1%. In assay [17], the growth was 106%.
Regarding `CCCCCCCCCCSc1ncnc2nc[nH]c12`, the growth in [1] was 36.8%; in assay [2] it was 67.4%; in assay [3], 88.5%; in assay [4], 65.8%; in assay [5], 57.1%; in assay [6], 58.5%. Besides, the growth is 71.3% in [7]; 113% in assay [19]; 75% in assay [8]; 48.5% in assay [18]; 102% in assay [9]; 75.3% in assay [10]. Also, the growth in [11] was 89.5%; in [12], 83.7%; in assay [13], 68.7%; in assay [14], 86.8%; in assay [15], 48.5%; in assay [16], 94%. In [17], the growth was 82.4%.
Consider `CCCCCCCC/C=C/CCCCCCCC1=NC(C)(C)CN1CC(C)O` (stereo not given), for which the growth in assay [1] is 67%; in assay [2] it was 89.6%; in assay [3] it was 53.9%; in assay [20] it was 36.5%; in assay [4], -34.9% (active); in assay [6] it was 27.9%. The growth in assay [7] was 59%; in assay [19], -91.3% (active); in assay [8] it was 69.2%; in assay [9], 68.5%; in assay [10] it was 30.5%; in [11], 14.7%. Also, the growth in assay [12] is 55.5%; in [13], 32.4%; in assay [14], 29.2%; in assay [15] it was 87.2%; in [16] it was 31.8%.
Regarding `COc1cc(OC)c2sc(-c3ccc(-n4cncc4-c4ccc(N)cc4)cc3)nc2c1`, the growth in assay [1] is 101%; in assay [2], 98.7%; in assay [3], 84.7%; in [4], 78.7%; in assay [5], 84.8%; in [6] it was 60%. Besides, the growth in [7] was 71.8%; in assay [8], 80.3%; in [18], 59.9%; in assay [9], 84.4%; in assay [10], 87.3%; in [11], 81.5%. The growth was 74.5% in assay [12]; 48.1% in assay [13]; 84.6% in assay [14]; 69.8% in assay [15]; 76.4% in assay [16]; 69.7% in [17].
